# Test results from the supplement of paper PMC6555819.
# System: PXR homodimer (NR concentration 270 nM)
# Experiment: PBM binding z-score (relative to random genomic background probes); higher = stronger binding; sequences stand for … in GC…GCGATTGACAGCGTAGAATGAAGG
# Summary of the method: (§1)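 Probes were double-stranded and carried 34-nt variable regions with direct-repeat seeds, single-nucleotide variants, half-site ablations and random human genomic background sequences, printed on custom Agilent 4×180K protein-binding microarrays. Arrays were incubated 1 h with ligand-free nuclear receptor dimers in PBS pH 7.4, 2% milk, 0.02% Triton X-100, 1 mM DTT, 0.2 mg/mL BSA and 0.4 mg/ml salmon testes DNA. Antibodies against each partner (one per run) detected binding, and scanned fluorescence was regression-normalized. Binding z-scores use the random background probes as reference.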
row,Sequence,PBM binding z-score
1,TCTTGTAGATCAAGCAGGTTAATAAAGCCTGAGT,0.326
2,CCAGACAGGTGAAAGGTACCTCAGTCTGGTACGC,-0.251
3,CGTCCAAGGGCATAGGAGGTCAGTGAAGACAGAT,1.16
4,CAAACTAGGTCACGATAGGTCAAAGTCGAATGAC,0.73
5,TCTCGGAGGACACCAAGGTCAGAGCTTTCCAGAG,2.65
6,TCATATAGGTAAAGGTGAAAGGCGAACGATATGA,0.264
7,CGAACGAGGGCATGAGTTGATCGCAAATGCCGAT,-0.144
8,GCTCCTAGGTCAACTGATGGTCAGCTAAAGCTCG,-0.577
9,AGTCAAAGTTCATCTAGCTAACGTAAGATATGCT,4.89
10,TTTCCAAGGTGAGCTGAGGTCGTTGATCCAACTC,1.26
11,CCTAGCAGGCCAATCTGGGTTACTCAAGGCTTGA,-0.895
12,TCTGCTAGGTCAGTAGGTCAGCTAACGAGCTGCC,-0.386
13,CGTCCAAGGTCAAGGACAGTGAAAGAGACTCGAA,0.575
14,CTCAAAAGGTCGTGCTCAGGTGAGTATACCAAAC,0.288
15,ACTAGAAGGCCAAGTTTGGGTCACTCAAACAAAG,-0.219
16,GCAGACAGGTGAGACGCAGGTAACTCAGGGTGGC,-0.385
17,ACTAGCAGGCCAAGGGTCAATCAAGATTAGTCCG,-0.202
18,AGTGAAAGTTCATCTAGGTAACGTAAGATATGCT,6.78
19,CAAACTAGGTCACAGGAAGGTCAAAGTCCGCATG,1.51
20,CGTCCAACGTCAATGCTAGGTCAGTGAAAGCATT,-0.688

row,Sequence,PBM binding z-score
1,AATGCAGGGTCACTAGGCCAGAGTAGGTACGAAT,0.127
2,ACTGACAGGTGAGTGAAGGTAACTCAGCTGGACG,-0.633
3,ACTATTAGTCGACTTAGGGCAACCGATACGACGC,-0.351
4,TCATATAGGTAAATGCTAAGTGAAAGTCCGATCT,0.372
5,CCTCGGAGGACGACAGGAGGTCAGAGCTGCCAGA,-0.155
6,CCGACTGAGGCAAGGTTACCATAACGCACAGCCA,-0.0704
7,TTACCAAGGTGAAAGGTCGTCGATGCACGCCTTG,-0.076
8,CGAACTAAGTCAAGGACAGTGAATCTCCGCACGC,-0.329
9,CGTCTAAGGTCAGAGAGGTCAGTGAATGCCGAGT,12
10,TGAATGAGGTGATAAGATCAGGGAACGTTGCAAA,-0.0145
11,CCTAGCAGGCCAGGGTCACTGAAGCATTTCGCTT,-0.468
12,TTATATAGGTAAACAGGTGAAAGTCCGTAAGTTA,0.398
13,TAGCCTAGGTCCGATCGGGCCAGTATACGCTATA,-1.16
14,AGAACGAGGGCAGGCTGAGTTGATAGCAGAGTAG,-0.0945
15,GCTTACGGGTCAAAGATTATAGCATGAATAGAAT,-0.0668
16,TCTAGCAGGCCACAGGGTCACTCAAGAGGTACGG,-0.163
17,TAGCCTAGGTCACTGGGCCAGTATAGTACGCATC,-0.648
18,TTACCAAGATGAAGGTCGTTGATCCCTCTGTAGA,-0.0787
19,GATATAGGGTCAAGGCCAGAGTACGCGTATTGAT,0.146
20,GCGAATGGGGCAAAGCAGGTTACCATAAGGTTGG,-0.414

# System: RARa:RXR (NR concentration 270 nM, RXRa partner concentration 90 nM)
# Experiment: as above
# Summary of the method: as §1
row,Sequence,PBM binding z-score
1,TCTTGTAGATCAAGCAGGTTAATAAAGCCTGAGT,0.406
2,CCAGACAGGTGAAAGGTACCTCAGTCTGGTACGC,0.49
3,CGTCCAAGGGCATAGGAGGTCAGTGAAGACAGAT,3
4,CAAACTAGGTCACGATAGGTCAAAGTCGAATGAC,5.95
5,TCTCGGAGGACACCAAGGTCAGAGCTTTCCAGAG,2.17
6,TCATATAGGTAAAGGTGAAAGGCGAACGATATGA,1.81
7,CGAACGAGGGCATGAGTTGATCGCAAATGCCGAT,0.222
8,GCTCCTAGGTCAACTGATGGTCAGCTAAAGCTCG,3.53
9,AGTCAAAGTTCATCTAGCTAACGTAAGATATGCT,3.89
10,TTTCCAAGGTGAGCTGAGGTCGTTGATCCAACTC,2.04
11,CCTAGCAGGCCAATCTGGGTTACTCAAGGCTTGA,-0.308
12,TCTGCTAGGTCAGTAGGTCAGCTAACGAGCTGCC,2.58
13,CGTCCAAGGTCAAGGACAGTGAAAGAGACTCGAA,4.25
14,CTCAAAAGGTCGTGCTCAGGTGAGTATACCAAAC,4.2
15,ACTAGAAGGCCAAGTTTGGGTCACTCAAACAAAG,2.15
16,GCAGACAGGTGAGACGCAGGTAACTCAGGGTGGC,0.154
17,ACTAGCAGGCCAAGGGTCAATCAAGATTAGTCCG,4.28
18,AGTGAAAGTTCATCTAGGTAACGTAAGATATGCT,3.24
19,CAAACTAGGTCACAGGAAGGTCAAAGTCCGCATG,7.15
20,CGTCCAACGTCAATGCTAGGTCAGTGAAAGCATT,0.602

row,Sequence,PBM binding z-score
1,AATGCAGGGTCACTAGGCCAGAGTAGGTACGAAT,4.25
2,ACTGACAGGTGAGTGAAGGTAACTCAGCTGGACG,0.381
3,ACTATTAGTCGACTTAGGGCAACCGATACGACGC,0.128
4,TCATATAGGTAAATGCTAAGTGAAAGTCCGATCT,0.974
5,CCTCGGAGGACGACAGGAGGTCAGAGCTGCCAGA,2.06
6,CCGACTGAGGCAAGGTTACCATAACGCACAGCCA,0.645
7,TTACCAAGGTGAAAGGTCGTCGATGCACGCCTTG,6.52
8,CGAACTAAGTCAAGGACAGTGAATCTCCGCACGC,0.0296
9,CGTCTAAGGTCAGAGAGGTCAGTGAATGCCGAGT,5.99
10,TGAATGAGGTGATAAGATCAGGGAACGTTGCAAA,0.43
11,CCTAGCAGGCCAGGGTCACTGAAGCATTTCGCTT,3.83
12,TTATATAGGTAAACAGGTGAAAGTCCGTAAGTTA,0.957
13,TAGCCTAGGTCCGATCGGGCCAGTATACGCTATA,-1.17
14,AGAACGAGGGCAGGCTGAGTTGATAGCAGAGTAG,-0.281
15,GCTTACGGGTCAAAGATTATAGCATGAATAGAAT,4.47
16,TCTAGCAGGCCACAGGGTCACTCAAGAGGTACGG,3.42
17,TAGCCTAGGTCACTGGGCCAGTATAGTACGCATC,1.93
18,TTACCAAGATGAAGGTCGTTGATCCCTCTGTAGA,1.18
19,GATATAGGGTCAAGGCCAGAGTACGCGTATTGAT,4.91
20,GCGAATGGGGCAAAGCAGGTTACCATAAGGTTGG,0.571
